{
  "source": "paper PMC10668032",
  "about": "“Altered binding affinity of SIX1-Q177R correlates with enhanced WNT5A and WNT pathway effector expression in Wilms tumor”",
  "note": "Over roughly 33,000 sequences, “e-score” has its median near -0.053; the highest 2% begin near 0.38. This excerpt belongs to a sample that is enriched for the highest values.",
  "data": [
    {"target": "T1, SIX1 homeodomain (reference allele) (human, UniProt Q15475 108-198)", "T1 sequence": "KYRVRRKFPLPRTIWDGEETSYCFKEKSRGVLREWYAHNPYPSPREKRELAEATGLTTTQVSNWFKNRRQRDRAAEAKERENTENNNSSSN", "experiment": "universal protein binding microarray; Universal all-10-mer PBM (8x60K, AMADID 030236), 300 nM GST-tagged protein, Alexa Fluor 488 anti-GST; buffer, salt, pH and temperature not stated (as in Berger); high values mean tight binding", "details": "protein: ivt; tags: N-terminal GST; dsDNA, one strand shown", "how_it_was_run": "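Homeodomains fused to GST were made by in vitro transcription/translation and measured by anti-GST western blot with a recombinant GST standard curve. At 300 nM final concentration, they were applied in duplicate to universal 'all 10-mer' protein binding microarrays (8×60K format).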", "units": {"binding signal": "E-score"}, "values": [
      {"sequence": "GAGAGATC", "binding signal": "0.286 ± 0.00645"},
      {"sequence": "ATATGATA", "binding signal": "0.443 ± 0.0314"},
      {"sequence": "CAGGATAG", "binding signal": "0.315 ± 0.00491"},
      {"sequence": "ATACCATC", "binding signal": "0.384 ± 0.0257"},
      {"sequence": "ATGGCATC", "binding signal": "0.155 ± 0.0404"},
      {"sequence": "GTACGATA", "binding signal": "0.338 ± 0.0355"},
      {"sequence": "ATTATCCA", "binding signal": "0.176 ± 0.0268"},
      {"sequence": "TGGATCAA", "binding signal": "0.3057 ± 0.00301"},
      {"sequence": "CATATGGG", "binding signal": "0.179 ± 0.0474"},
      {"sequence": "CGGTGTAG", "binding signal": "0.297 ± 0.025"},
      {"sequence": "CCCCTATC", "binding signal": "0.405 ± 0.0204"},
      {"sequence": "AGTGTGAT", "binding signal": "0.247 ± 0.0427"},
      {"sequence": "AGAATATC", "binding signal": "0.283 ± 0.121"},
      {"sequence": "AAGATATA", "binding signal": "0.28 ± 0.0929"},
      {"sequence": "ATGAGAAG", "binding signal": "0.176 ± 0.0788"},
      {"sequence": "TACAGATA", "binding signal": "0.267 ± 0.0119"},
      {"sequence": "ACACCCCT", "binding signal": "0.327 ± 0.0413"},
      {"sequence": "GGATTGGA", "binding signal": "0.171 ± 0.00314"},
      {"sequence": "AGTGAGCC", "binding signal": "0.225 ± 0.0456"},
      {"sequence": "ATATGTGC", "binding signal": "0.241 ± 0.0491"},
      {"sequence": "CGATCGCA", "binding signal": "0.284 ± 0.0349"},
      {"sequence": "TCCGATCA", "binding signal": "0.212 ± 0.00764"},
      {"sequence": "ATTAATCC", "binding signal": "0.316 ± 0.089"},
      {"sequence": "GGGGATAC", "binding signal": "0.44 ± 0.0287"},
      {"sequence": "GGAGACAC", "binding signal": "0.219 ± 0.0128"},
      {"sequence": "ATACCCCA", "binding signal": "0.43 ± 0.00878"},
      {"sequence": "TATTGAGA", "binding signal": "0.237 ± 0.0198"},
      {"sequence": "ATACCGAG", "binding signal": "0.304 ± 0.0181"},
      {"sequence": "ACCGCGAT", "binding signal": "0.323 ± 0.00333"},
      {"sequence": "ATCTGTGC", "binding signal": "0.153 ± 0.0364"},
      {"sequence": "GATCTTTA", "binding signal": "0.164 ± 0.0165"},
      {"sequence": "CTATCATC", "binding signal": "0.34 ± 0.0172"},
      {"sequence": "ACGATCCT", "binding signal": "0.347 ± 0.0269"},
      {"sequence": "ATCCTCTC", "binding signal": "0.264 ± 0.0756"},
      {"sequence": "ACAGGGTA", "binding signal": "0.267 ± 0.0137"},
      {"sequence": "CCCATATC", "binding signal": "0.4689 ± 0.00434"},
      {"sequence": "ACTATACT", "binding signal": "0.211 ± 0.0749"},
      {"sequence": "GATACATC", "binding signal": "0.4297 ± 0.000849"},
      {"sequence": "GTGTCGCA", "binding signal": "0.173 ± 0.106"},
      {"sequence": "CGGGTATC", "binding signal": "0.487 ± 0.00716"},
      {"sequence": "CGTTGATC", "binding signal": "0.152 ± 0.0357"},
      {"sequence": "CATACCCA", "binding signal": "0.208 ± 0.066"},
      {"sequence": "ACGATCGG", "binding signal": "0.169 ± 0.0263"},
      {"sequence": "ATACTACC", "binding signal": "0.23 ± 0.0327"},
      {"sequence": "CAGGATCA", "binding signal": "0.386 ± 0.00253"},
      {"sequence": "ACACCGCC", "binding signal": "0.321 ± 0.0533"},
      {"sequence": "ATATAGTC", "binding signal": "0.209 ± 0.0236"},
      {"sequence": "AGATACTC", "binding signal": "0.402 ± 0.0473"},
      {"sequence": "GGATACTA", "binding signal": "0.371 ± 0.0235"},
      {"sequence": "ACTGATAC", "binding signal": "0.465 ± 0.00916"},
      {"sequence": "CGATGAGA", "binding signal": "0.191 ± 0.0564"},
      {"sequence": "GCGATCAA", "binding signal": "0.18 ± 0.0413"},
      {"sequence": "GAAGTATC", "binding signal": "0.407 ± 0.0492"},
      {"sequence": "ACACCGGG", "binding signal": "0.301 ± 0.000651"},
      {"sequence": "GATCGTCC", "binding signal": "0.238 ± 0.0474"},
      {"sequence": "GATATGCC", "binding signal": "0.427 ± 0.0454"},
      {"sequence": "GGACACCA", "binding signal": "0.3862 ± 0.00187"},
      {"sequence": "ATTGAATA", "binding signal": "0.196 ± 0.0188"},
      {"sequence": "CTGCGATA", "binding signal": "0.342 ± 0.0342"},
      {"sequence": "GGTTCATA", "binding signal": "0.154 ± 0.00678"},
      {"sequence": "ATACTAGC", "binding signal": "0.245 ± 0.0797"},
      {"sequence": "ATCCCCAA", "binding signal": "0.294 ± 0.0584"},
      {"sequence": "AATACCCA", "binding signal": "0.2902 ± 0.00209"},
      {"sequence": "ATCGCATC", "binding signal": "0.3271 ± 0.00246"},
      {"sequence": "ATCTCAAG", "binding signal": "0.215 ± 0.0235"},
      {"sequence": "AGGGATAA", "binding signal": "0.292 ± 0.0171"},
      {"sequence": "ACCCCGTA", "binding signal": "0.209 ± 0.0622"},
      {"sequence": "TATCCACA", "binding signal": "0.326 ± 0.0288"},
      {"sequence": "CCTATCAA", "binding signal": "0.288 ± 0.0228"},
      {"sequence": "GATCCCAA", "binding signal": "0.275 ± 0.0231"},
      {"sequence": "AATACGTA", "binding signal": "0.237 ± 0.0731"},
      {"sequence": "GATGATAC", "binding signal": "0.484 ± 0.00743"},
      {"sequence": "GCGGATAA", "binding signal": "0.317 ± 0.0316"},
      {"sequence": "ATCCATAC", "binding signal": "0.31 ± 0.0347"},
      {"sequence": "GTATAGAC", "binding signal": "0.276 ± 0.00412"},
      {"sequence": "GAACAATA", "binding signal": "0.2 ± 0.0128"},
      {"sequence": "GATATCAA", "binding signal": "0.453 ± 0.0358"},
      {"sequence": "AATAATAC", "binding signal": "0.345 ± 0.0992"},
      {"sequence": "AGATCGAT", "binding signal": "0.345 ± 0.0116"},
      {"sequence": "ATATCGGC", "binding signal": "0.394 ± 0.011"},
      {"sequence": "CCGCGGTA", "binding signal": "0.194 ± 0.102"},
      {"sequence": "CTCGATAC", "binding signal": "0.41 ± 0.0184"},
      {"sequence": "ACAATATC", "binding signal": "0.309 ± 0.0486"},
      {"sequence": "ATACCACA", "binding signal": "0.3 ± 0.00694"},
      {"sequence": "AATCCGCC", "binding signal": "0.212 ± 0.00218"},
      {"sequence": "CATATATG", "binding signal": "0.23 ± 0.0477"},
      {"sequence": "AAACGGAT", "binding signal": "0.364 ± 0.0337"}
    ]}
  ]
}
